This passage reports Potency results from PubChem BioAssay (NCATS).

Inconclusive results are not listed. Entries that show only a call come without a potency. Activity calls are given as the source filed them. The call rests on the fitted dose curve; in most records, active means well fitted inhibition curve with a large enough effect; inconclusive means small, poorly fitted or top-dose-only effect; inactive means no such curve, though single readings can be large or run the other way.
Potency means the concentration at half of the fitted maximal effect.

This test deals with Nuclear receptor ROR-gamma (Homo sapiens) (UniProt P51449). Nature of the test: qHTS assay for small molecule antagonists of the retinoid-related orphan receptor gamma (ROR-gamma) signaling pathway (AID 651802). Further: nearly all actives have a fitted effect of over 60% in size. The settings on record: ROR-gamma antagonist cell reporter assay; series mostly up to 92.2 µM. The method in brief: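 CHO, TET-inducible ROR + RORE-LUC reporter, 1536-well qHTS. Compound pinned, doxycycline added, 16hr 37C/5% CO2. ONE-Glo, 30 min RT, luminescence; signal drop scored as antagonism.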
Chain of Nuclear receptor ROR-gamma (Homo sapiens) (P51449 whole entry, looked up): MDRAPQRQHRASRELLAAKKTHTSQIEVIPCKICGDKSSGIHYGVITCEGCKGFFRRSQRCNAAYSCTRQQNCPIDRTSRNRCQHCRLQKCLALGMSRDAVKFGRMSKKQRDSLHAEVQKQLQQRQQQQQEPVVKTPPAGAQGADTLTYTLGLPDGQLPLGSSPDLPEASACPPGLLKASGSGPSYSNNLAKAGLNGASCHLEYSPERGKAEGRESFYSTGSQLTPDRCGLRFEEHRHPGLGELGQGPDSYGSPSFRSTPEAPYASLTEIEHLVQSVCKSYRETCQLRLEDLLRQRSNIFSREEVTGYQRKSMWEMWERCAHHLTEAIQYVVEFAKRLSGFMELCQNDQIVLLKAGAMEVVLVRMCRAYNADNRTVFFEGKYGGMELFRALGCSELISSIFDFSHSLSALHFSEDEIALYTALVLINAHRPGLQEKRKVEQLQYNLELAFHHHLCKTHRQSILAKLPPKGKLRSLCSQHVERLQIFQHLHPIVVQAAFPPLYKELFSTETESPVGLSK
On the technique in general: In qHTS, concentration-response curves come from the screen itself.
As to `CCOc1ccc(NC(C)=O)cc1`, the Potency result was “inactive”. As for `COc1ccc(C(Cl)=C(c2ccc(OC)cc2)c2ccc(OC)cc2)cc1`, the figure is 18.8 µM (active); as for `C/C=C/c1ccc(O)c(OC)c1`, “inactive”.

In the case of `OC[C@H]1O[C@@H]2O[C@H]3[C@H](O)[C@@H](O)[C@@H](O[C@H]4[C@H](O)[C@@H](O)[C@@H](O[C@H]5[C@H](O)[C@@H](O)[C@@H](O[C@H]6[C@H](O)[C@@H](O)[C@@H](O[C@H]7[C@H](O)[C@@H](O)[C@@H](O[C@H]8[C@H](O)[C@@H](O)[C@@H](O[C@H]1[C@H](O)[C@H]2O)O[C@@H]8CO)O[C@@H]7CO)O[C@@H]6CO)O[C@@H]5CO)O[C@@H]4CO)O[C@@H]3CO`, the Potency result is “inactive”. Under `CCCN(CCC)S(=O)(=O)c1ccc(C(=O)O)cc1` stands “inactive”; under `CCOc1ccccc1C(N)=O`, “inactive”; under `O=C(O)c1ccc(S(=O)(=O)N(Cl)Cl)cc1`, “inactive”. As for `COc1ccc(C(=O)c2ccccc2)c(O)c1`, the entry is “inactive”; as for `Oc1c(Cl)cc(Cl)c(Cl)c1Cc1c(O)c(Cl)cc(Cl)c1Cl`, 1.06 µM (active).
